{"source": "PubChem BioAssay (Tox21)", "note": "Records with an inconclusive call do not appear. Calls of active or inactive are those of the source. Calls come from the whole dose curve. % is set by controls: 0 for no effect and ±100 for the full control effect."}
{"target": "5-hydroxytryptamine receptor 2A (Homo sapiens) (UniProt P28223)", "sequence (P28223 whole entry, looked up)": "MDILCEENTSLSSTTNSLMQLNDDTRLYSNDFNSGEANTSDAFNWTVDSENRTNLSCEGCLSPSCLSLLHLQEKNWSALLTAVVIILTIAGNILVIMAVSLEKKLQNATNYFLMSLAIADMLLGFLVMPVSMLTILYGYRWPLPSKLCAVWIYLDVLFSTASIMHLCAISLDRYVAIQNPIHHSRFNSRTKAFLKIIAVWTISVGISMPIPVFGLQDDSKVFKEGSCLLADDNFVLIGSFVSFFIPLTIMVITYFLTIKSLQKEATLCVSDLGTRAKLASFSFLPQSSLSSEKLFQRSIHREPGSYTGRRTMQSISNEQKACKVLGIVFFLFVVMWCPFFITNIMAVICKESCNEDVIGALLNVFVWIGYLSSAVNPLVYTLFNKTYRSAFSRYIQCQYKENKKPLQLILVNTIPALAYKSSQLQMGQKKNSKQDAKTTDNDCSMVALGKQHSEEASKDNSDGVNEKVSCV", "test": "5-hydroxytryptamine receptor 2A (HTR2A) small molecule antagonists, cell-based qHTS assay (AID 1963586); note: nearly all actives have a fitted effect of over 45% in size", "conditions": "HTR2A-CHO cells, DOI-induced calcium flux, fluorescence; series mostly up to 61.5 µM; activity, negative = inhibition: at the top concentration", "procedure,_shortened": "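CHO cells stably expressing human HTR2A were plated for 18 h at 37 C, then loaded with calcium dye for 1 h. Compounds were preincubated 5 min at room temperature before DOI (4 nM solution) was added. Kinetic fluorescence was read for 3 min.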"}
{"compound": "Oc1cc2ccccc2c2ccccc12", "activity, negative = inhibition": "-23.2% (inactive)"}
{"compound": "CCCCCCC(C)Nc1ccc(Nc2ccccc2)cc1", "note": "(stereo unspecified)", "activity, negative = inhibition": "-9.23% (inactive)"}
{"compound": "CCCCCCCCCCCCCOC(=O)CCSCCC(=O)OCCCCCCCCCCCCC", "activity, negative = inhibition": "1.85% [at 12.7 µM] (inactive)"}
{"compound": "CC(C)(C)C(=O)CCc1ccc(Cl)cc1", "activity, negative = inhibition": "2.58% (inactive)"}
{"compound": "CC(C)COC(=O)COc1ccc(Cl)cc1Cl", "activity, negative = inhibition": "1.54% (inactive)"}
{"compound": "C=C(C)c1cccc(C(=C)C)c1", "activity, negative = inhibition": "0.106% (inactive)"}
{"compound": "CC(C)(C)C1CCCCC1=O", "note": "(stereo unspecified)", "activity, negative = inhibition": "3.65% (inactive)"}
{"compound": "COC(=O)CC(=O)C(C)(C)C", "activity, negative = inhibition": "9.36% (inactive)"}
{"compound": "CC(C)NCC(O)c1cc(O)cc(O)c1", "note": "(stereo unspecified)", "activity, negative = inhibition": "-0.419% [at 28.5 µM] (inactive)"}
{"compound": "O=C=NCC1CCCC(CN=C=O)C1", "note": "(stereo unspecified)", "activity, negative = inhibition": "-8.3% (inactive)"}
{"compound": "NNc1nc(-c2ccccc2)cs1", "activity, negative = inhibition": "0.409% (inactive)"}
{"compound": "O=Cc1cc(O)ccc1Br", "activity, negative = inhibition": "-14% (inactive)"}
{"compound": "Cc1ccc(C)c([N+](=O)[O-])c1", "activity, negative = inhibition": "-21.4% (inactive)"}
{"compound": "CCN(CC)C(=O)c1ccc(O)c(OC)c1", "activity, negative = inhibition": "-27.7% [at 28.5 µM] (inactive)"}
{"compound": "Cc1cccc(NC(=S)N(C)C)c1", "activity, negative = inhibition": "-32.2% (inactive)"}
{"compound": "COc1ccc(OC)c(Cl)c1", "activity, negative = inhibition": "14.1% (inactive)"}
